Source: PubChem BioAssay AID1159580 (chemical genetic matrix, 2015)
About 2,000 (36%) of roughly 5,500 compounds were called active. Roughly 18% stayed inconclusive and do not appear here. Rule as the data show it: active = normalized growth mostly below about 0.91 (no sharp cut-off); inconclusive = no clear call, values can overlap the other calls; inactive = mostly above about 0.92. The list shows a part of the results.

Test: chemical genetic growth profiling, strain panel (AID 1159580);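 also: tested at 20 µM; growth read once vehicle control cultures reached saturation at 30 °C; 1 = growth at the plate median or of vehicle wells; lower values mean less growth of the strain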
Conditions: growth OD

Measured: normalized growth

COc1ccc(OC)c(C(O)CNC(=O)CN)c1 (stereo not given)
inactive: S. cerevisiae deletion strains, locus YKL009W, strain mrt4, stronger effect = lower value 0.969 | S. cerevisiae deletion strains, locus YKL068W, stronger effect = lower value 0.985 | S. cerevisiae deletion strains, locus YKL085W, strain MDH1 (second series), stronger effect = lower value 0.984 | S. cerevisiae deletion strains, locus YKL085W, strain MDH1, stronger effect = lower value 0.984 | S. cerevisiae deletion strains, locus YKL160W, strain elf1, stronger effect = lower value 1 | S. cerevisiae deletion strains, locus YKL190W, strain CNB1, stronger effect = lower value 0.984 | S. cerevisiae deletion strains, locus YKR001C, strain vps1, stronger effect = lower value 0.96 | S. cerevisiae deletion strains, locus YKR026C, strain gcn3, stronger effect = lower value 1.01 | S. cerevisiae deletion strains, locus YKR091W, strain srl3, stronger effect = lower value 0.996 | S. cerevisiae deletion strains, locus YLL001W, strain dnm1, stronger effect = lower value 1.01 | S. cerevisiae deletion strains, locus YLL026W, stronger effect = lower value 0.999 | S. cerevisiae deletion strains, locus YLL041C, strain sdh2, stronger effect = lower value 0.995 | S. cerevisiae deletion strains, locus YLR027C, strain aat2, stronger effect = lower value 1 | S. cerevisiae deletion strains, locus YLR039C, strain RIC1, stronger effect = lower value 0.966 | S. cerevisiae deletion strains, locus YLR058C, strain SHM2, stronger effect = lower value 0.976 | S. cerevisiae deletion strains, locus YLR102C, strain apc9, stronger effect = lower value 0.982 | S. cerevisiae deletion strains, locus YLR113W, strain HOG1, stronger effect = lower value 1.05 | S. cerevisiae deletion strains, locus YLR221C, strain rsa3, stronger effect = lower value 1 | S. cerevisiae deletion strains, locus YLR258W, strain gsy2, stronger effect = lower value 1 | S. cerevisiae deletion strains, locus YLR262C, strain YPT6 (second series), stronger effect = lower value 1.01 | S. cerevisiae deletion strains, locus YLR262C, strain YPT6, stronger effect = lower value 0.956 | S. cerevisiae deletion strains, locus YLR268W, strain sec22, stronger effect = lower value 0.996 | S. cerevisiae deletion strains, locus YLR320W, strain mms22, stronger effect = lower value 1.03 | S. cerevisiae deletion strains, locus YLR330W, strain CHS5, stronger effect = lower value 1 | S. cerevisiae deletion strains, locus YLR342W, strain FKS1 (second series), stronger effect = lower value 1.04 | S. cerevisiae deletion strains, locus YLR342W, strain FKS1, stronger effect = lower value 1.01 | S. cerevisiae deletion strains, locus YLR357W, strain rsc2, stronger effect = lower value 1.02 | S. cerevisiae deletion strains, locus YLR370C, strain arc18, stronger effect = lower value 1 | S. cerevisiae deletion strains, locus YLR371W, strain rom2, stronger effect = lower value 0.974 | S. cerevisiae deletion strains, locus YLR384C, strain iki3, stronger effect = lower value 1.02 | S. cerevisiae deletion strains, locus YLR418C, strain cdc73, stronger effect = lower value 0.973 | S. cerevisiae deletion strains, locus YML016C, strain PPZ1, stronger effect = lower value 0.99 | S. cerevisiae deletion strains, locus YML032C, strain rad52, stronger effect = lower value 0.959 | S. cerevisiae deletion strains, locus YML120C, strain ndi1, stronger effect = lower value 0.993 | S. cerevisiae deletion strains, locus YML124C, strain tub3, stronger effect = lower value 0.981 | S. cerevisiae deletion strains, locus YMR058W, strain fet3, stronger effect = lower value 1 | S. cerevisiae deletion strains, locus YMR078C, strain ctf18, stronger effect = lower value 0.976 | S. cerevisiae deletion strains, locus YMR125W, strain sto1, stronger effect = lower value 1 | S. cerevisiae deletion strains, locus YMR129W, stronger effect = lower value 1 | S. cerevisiae deletion strains, locus YMR205C, strain PFK2, stronger effect = lower value 1.02 | S. cerevisiae deletion strains, locus YMR223W, strain ubp8, stronger effect = lower value 0.993 | S. cerevisiae deletion strains, locus YMR231W, strain pep5, stronger effect = lower value 1.02 | S. cerevisiae deletion strains, locus YMR263W, strain SAP30, stronger effect = lower value 0.988 | S. cerevisiae deletion strains, locus YMR307W, strain GAS1, stronger effect = lower value 1.05 | S. cerevisiae deletion strains, locus YNL067W, strain RPL9B, stronger effect = lower value 0.971 | S. cerevisiae deletion strains, locus YNL071W, strain lat1, stronger effect = lower value 0.99 | S. cerevisiae deletion strains, locus YNL128W, strain TEP1, stronger effect = lower value 0.983 | S. cerevisiae deletion strains, locus YNL153C, strain GIM3, stronger effect = lower value 0.961 | S. cerevisiae deletion strains, locus YNL183C, strain NPR1, stronger effect = lower value 1 | S. cerevisiae deletion strains, locus YNL209W, strain ssb2, stronger effect = lower value 0.998 | S. cerevisiae deletion strains, locus YNL233W, strain BNI4, stronger effect = lower value 1.01 | S. cerevisiae deletion strains, locus YNL248C, strain rpa49, stronger effect = lower value 0.998 | S. cerevisiae deletion strains, locus YNL250W, strain rad50, stronger effect = lower value 0.968 | S. cerevisiae deletion strains, locus YNL271C, strain bni1, stronger effect = lower value 0.982 | S. cerevisiae deletion strains, locus YNL298W, strain CLA4, stronger effect = lower value 0.986 | S. cerevisiae deletion strains, locus YNL307C, strain MCK1, stronger effect = lower value 0.96 | S. cerevisiae deletion strains, locus YNL322C, strain KRE1 (second series), stronger effect = lower value 0.997 | S. cerevisiae deletion strains, locus YNL322C, strain KRE1, stronger effect = lower value 0.989 | S. cerevisiae deletion strains, locus YNR049C, strain mso1, stronger effect = lower value 1 | S. cerevisiae deletion strains, locus YNR052C, strain pop2, stronger effect = lower value 0.973 | S. cerevisiae deletion strains, locus YOL006C, strain TOP1, stronger effect = lower value 0.933 | S. cerevisiae deletion strains, locus YOL012C, strain htz1 0.916 | S. cerevisiae deletion strains, locus YOL147C, strain pex11, stronger effect = lower value 0.982 | S. cerevisiae deletion strains, locus YOR001W, strain rrp6, stronger effect = lower value 0.996 | S. cerevisiae deletion strains, locus YOR061W, strain CKA2, stronger effect = lower value 0.967 | S. cerevisiae deletion strains, locus YOR069W, strain VPS5, stronger effect = lower value 0.995 | S. cerevisiae deletion strains, locus YOR070C, strain gyp1, stronger effect = lower value 0.997 | S. cerevisiae deletion strains, locus YOR080W, strain dia2, stronger effect = lower value 1.01 | S. cerevisiae deletion strains, locus YOR083W, strain WHI5, stronger effect = lower value 1.01 | S. cerevisiae deletion strains, locus YOR106W, strain vam3, stronger effect = lower value 1.02 | S. cerevisiae deletion strains, locus YOR136W, strain idh2, stronger effect = lower value 0.977 | S. cerevisiae deletion strains, locus YOR144C, strain elg1, stronger effect = lower value 0.99 | S. cerevisiae deletion strains, locus YOR184W, strain ser1, stronger effect = lower value 0.97 | S. cerevisiae deletion strains, locus YOR231W, strain MKK1, stronger effect = lower value 1.05 | S. cerevisiae deletion strains, locus YOR265W, strain rbl2, stronger effect = lower value 0.998 | S. cerevisiae deletion strains, locus YOR270C, strain vph1, stronger effect = lower value 1.03 | S. cerevisiae deletion strains, locus YOR290C, strain snf2, stronger effect = lower value 0.997 | S. cerevisiae deletion strains, locus YOR316C, strain cot1, stronger effect = lower value 0.96 | S. cerevisiae deletion strains, locus YPL051W, strain arl3, stronger effect = lower value 1 | S. cerevisiae deletion strains, locus YPL055C, strain LGE1, stronger effect = lower value 0.94 | S. cerevisiae deletion strains, locus YPL078C, strain atp4, stronger effect = lower value 1.01 | S. cerevisiae deletion strains, locus YPL106C, strain sse1, stronger effect = lower value 1.01 | S. cerevisiae deletion strains, locus YPL240C, strain hsp82, stronger effect = lower value 0.997 | S. cerevisiae deletion strains, locus YPL256C, strain CLN2, stronger effect = lower value 1.01 | S. cerevisiae deletion strains, locus YPR119W, strain clb2, stronger effect = lower value 0.985 | S. cerevisiae deletion strains, locus YPR141C, strain kar3, stronger effect = lower value 0.966 | S. cerevisiae deletion strains, locus YPR163C, strain tif3, stronger effect = lower value 0.983 | S. cerevisiae deletion strains, locus YPR167C, strain met16, stronger effect = lower value 0.98 | S. cerevisiae deletion strains, strain wtn01, stronger effect = lower value 1.01 | S. cerevisiae strains, strain wild type, stronger effect = lower value 0.977
